Experimental findings from PubChem BioAssay (EPA / NIEHS) are described below.

“And” between values parts separate entries of the source, which are not always exact repeats. Equal values may be shown once. Results filed as inconclusive are left out. Where a structure was tested more than once in an assay, its records may differ in their call. The source made the active and inactive calls. The calls were made as follows: active = hit-call score of the fitted dose curve at least 0.9, where 1 is the maximum; inconclusive = response in the unintended direction; inactive = score below 0.9.

Sequence of Glucocorticoid receptor (Homo sapiens) (P04150 whole entry, looked up): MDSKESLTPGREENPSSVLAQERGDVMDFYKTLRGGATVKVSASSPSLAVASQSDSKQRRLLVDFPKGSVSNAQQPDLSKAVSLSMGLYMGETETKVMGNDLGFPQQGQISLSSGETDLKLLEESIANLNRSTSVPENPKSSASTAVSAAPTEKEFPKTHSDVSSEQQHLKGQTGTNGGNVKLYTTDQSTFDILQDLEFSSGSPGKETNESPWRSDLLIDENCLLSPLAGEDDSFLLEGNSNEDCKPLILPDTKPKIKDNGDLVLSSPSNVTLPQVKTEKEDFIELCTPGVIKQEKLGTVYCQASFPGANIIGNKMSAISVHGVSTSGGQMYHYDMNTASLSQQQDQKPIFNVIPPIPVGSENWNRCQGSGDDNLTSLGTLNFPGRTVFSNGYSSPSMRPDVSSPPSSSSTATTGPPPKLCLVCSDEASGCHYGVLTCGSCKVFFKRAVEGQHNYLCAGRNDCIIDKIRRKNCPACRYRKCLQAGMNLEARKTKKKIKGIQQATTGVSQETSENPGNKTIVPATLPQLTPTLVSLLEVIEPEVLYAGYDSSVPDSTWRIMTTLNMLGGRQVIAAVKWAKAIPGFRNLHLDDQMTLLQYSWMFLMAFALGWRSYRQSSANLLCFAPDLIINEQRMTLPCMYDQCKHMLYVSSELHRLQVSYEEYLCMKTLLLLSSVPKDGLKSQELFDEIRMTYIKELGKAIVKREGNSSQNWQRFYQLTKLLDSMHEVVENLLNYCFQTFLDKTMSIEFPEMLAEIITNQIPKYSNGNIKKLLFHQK

The test deals with Glucocorticoid receptor (Homo sapiens) (UniProt P04150). As to the kind of experiment: NVS_NR_hGR: NovaScreen (NVS) Nuclear Receptor Binding Assay for human Glucocorticoid Receptor (GR) (AID 2283363). The protocol:
NVS_NR_hGR is a biochemical, single-readout assay that uses extracted gene-proteins in a cell-free assay. Measurements were taken 16 hours after chemical dosing in a 96-well plate.NVS_NR_hGR is one of one assay component(s) measured or calculated from the NVS_NR_hGR assay. It is designed to make measurements of radioligand binding, a form of binding reporter, as detected with scintillation counting signals by Filter-based radiodetection technology.Data from the assay component NVS_NR_hGR was analyzed into 1 assay endpoint. This assay endpoint, NVS_NR_hGR, was analyzed in the positive analysis fitting direction relative to DMSO as the negative control and baseline of activity. Using a type of binding reporter, loss-of-signal activity can be used to understand changes in the binding as they relate to the gene NR3C1. Furthermore, this assay endpoint can be referred to as a primary readout, because the performed assay has only produced 1 assay endpoint. To generalize the intended target to other relatable targets, this assay endpoint is annotated to the nuclear receptor intended target family, where the subfamily is steroidal.
Binding assays used specific radioligands (tritiated, iodinated) with non-radioactive competitive displacement ligands in agonist or antagonist protocols (as indicated) and various reference compounds and inhibitors to titrate specific binding to receptors and transporters. Most enzyme assays (CYPs, kinases, phosphatases, proteases, HDACs) used recombinant protein and specific substrates (fluorescence mostly, some colorimetric and radioactive) and inhibitors, followed by a biochemical separation of substrate and product. All assays for the biochemical HTS were initially run in duplicate at a single concentration (10 uM for CYP450 assays and 25 uM for all others). […] Each assay was run with positive and negative controls, and concurrent controls on every plate. The follow-up (secondary) screen tested active chemical-pairs in concentration series, as well as a few additional assays not tested in the primary screen, some selected negative inactives, and several cases re-run in the concentration series for confirmatory purposes.
For the molecule `CCCCCCCc1ccc(O)cc1`, the AC50 – broadly, the midpoint of the concentration-response curve, whichever way the signal moves – was 33.3 µM (active) and the molecule was called inactive. As for `C=CC(=O)OCC(CC)(COC(=O)C=C)COC(=O)C=C`, the AC50 was 14 µM (active). For `c1ccc2c(c1)sc1ccccc12`, the half-maximal activity concentration (AC50) was 0.179 µM (active) and the outcome was inactive. On to `CSC(C)(C)C=NO`, for which the molecule was called inactive. Still for that read-out and setting: next, `CCC(C)(C)c1ccc(O)cc1`: “inactive”. The same measure, in the same setting: under `CCOP(=S)(NC(C)C)Oc1ccccc1C(=O)OC(C)C` (stereo unspecified) stands “inactive”. Regarding `ClC1=C(Cl)C2(Cl)C3C(Cl)C(Cl)CC3C1(Cl)C2(Cl)Cl` (stereo unspecified), the molecule was called inactive. Take `CCCCC(CC)COC(=O)c1c(Br)c(Br)c(Br)c(Br)c1C(=O)OCC(CC)CCCC` (stereo unspecified): the AC50 was 6.58 µM (active) and 6.59 µM (active). In the case of `CC(C)Nc1ccc(Nc2ccccc2)cc1`, the AC50 was 25 µM (active).
